# The list is not random: actives were taken first. Their share in the collection is about 1.8%.
# Sa RN4220 lethal: kills Staphylococcus aureus RN4220. S. aureus RN4220 growth, OD600, 16 h. inhibition, % (no concentration beside the values). 330,000 compounds, 0.33% hits; in the data active = inhibition above about 85%;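 note: plate controls were untreated cells for no effect and reference antibiotic for full effect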
# VHR inh abs: inhibitors of human VHR1 phosphatase (DUSP3); P51452; recombinant VHR phosphatase, pNPP absorbance; inhibition, % at 13.3 µM; 290,000 compounds, 0.52% hits; AID 1654; in the data active = inhibition above about 50%
# Target sequence (P51452 whole entry, looked up): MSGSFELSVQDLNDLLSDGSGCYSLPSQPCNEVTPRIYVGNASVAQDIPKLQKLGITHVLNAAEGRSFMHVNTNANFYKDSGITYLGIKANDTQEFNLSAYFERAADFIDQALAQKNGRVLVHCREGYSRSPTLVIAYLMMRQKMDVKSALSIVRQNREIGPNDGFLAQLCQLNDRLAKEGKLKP
# PfHsp40 rescue: rescue of PfHsp40-mediated yeast toxicity; AID 504582; growth rescue, % at 12.5 µM; S. cerevisiae expressing PfHsp40, growth rescue, ATP luminescence; 340,000 compounds, 0.68% hits; in the data active = growth rescue above about 28%, passing the limit was not always enough;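 note: yeast W303a lacking pdr1 and pdr3 grown in galactose medium; growth measured after three days at 30 °C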
# PrPC TRFRET: cell surface PrPC inhibition, primary TR-FRET screen; TR-FRET read-out; P04156; AID 720596; 370,000 compounds, 0.43% hits; inhibition, % at 13.8 µM; in the data active = inhibition above about 24%; note: 0% = median of the test wells and 100% = reference compound wells
# Sa ugtP lethal: compounds lethal to S. aureus RN4220 ugtP deletion mutant; OD600 growth, 16 h; growth inhibition, % (concentration not given with the values); 330,000 compounds, 0.54% hits; AID 1259309; in the data active = growth inhibition above about 68%;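 note: plate controls were untreated wells for no effect and antibiotic for full effect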
# Starred values were filed as active, the others as inactive; ? = inconclusive; / = no result shown.
SMILES,Sa RN4220 lethal,VHR inh abs,PfHsp40 rescue,PrPC TRFRET,Sa ugtP lethal
COc1ccc(N2C(=O)CC(N(C)CCc3ccc(OC)c(OC)c3)C2=O)cc1 (stereo not given),4,20,7,4,7
O=C(O)C=CC(=O)Nc1ccc(OC(F)(F)Cl)cc1,-1,/,/,/,-7
CCOC(=O)COc1ccc2ccccc2c1/C=C/[N+](=O)[O-],81,-6,-2,0,87*
CC(C)(O)C1CC[C@@](C)(C2CC[C@]3(C)C2C(O)CC2[C@@]4(C)CCC(O)C(C)(C)C4C(OC4OC(CO)C(O)C(O)C4OC4OCC(O)C(O)C4O)C[C@]23C)O1 (stereo not given in full),9,/,/,/,2
CN(C)CCCn1c(SCC(=O)Nc2nc(-c3cccc(Br)c3)cs2)nc2ccccc2c1=O,101*,-17,-1,14,100*
CC1CCc2c(C(=O)Nc3ccccn3)csc2C1 (stereo not given),3,21,265*,-9,-21
COCC1=C(C(=O)OC(C)OC(=O)OC(C)C)N2C(=O)C(NC(=O)C(=NOC)c3csc(N)n3)C2SC1 (stereo not given),68,/,/,/,43
CC(C)c1ccc(C=NNC(=O)CN(c2cccc(Cl)c2Cl)S(C)(=O)=O)cc1,-11,/,/,/,0
CCOC(=O)C1=CN(Cc2cccc(Br)c2)S(=O)(=O)N(C)C1C (stereo not given),6,/,40*,-1,10
CCC=C(NC(C)=O)c1ccccc1,8,/,/,/,1
O=C(CN1C(=O)CSc2ccc(S(=O)(=O)N3CCCCC3)cc21)NCc1ccccc1,7,-3,-1,8,10
CCOC1OC(C(=O)O)=CC(c2coc3ccccc3c2=O)C1CCCO (stereo not given),5,/,/,/,3
C=CCC(CC(=O)N(CCO)Cc1ccccc1)C(=O)NC(COC(=O)C(CC=C)Cc1ccc(F)cc1)C(C)(C)C (stereo not given),-2,/,/,/,2
CC(C)n1c(NCc2cc(Cl)ccc2O)nc2ccccc21,-25,54*,-1,-9,-16
CCCNC(=O)c1ccc2c(=O)c(O)c(-c3ccc(OC)cc3)[nH]c2c1,-1,19,185*,/,-16
O=C(NN=Cc1ccc([N+](=O)[O-])s1)c1ccncc1,26,/,/,/,21
CCCc1cc(=O)oc2cc(OCC(=O)NCC(O)c3ccccc3)ccc12 (stereo not given),-2,53*,-1,3,-3
CCOc1cc(N2CCOCC2)c(OCC)cc1NC(=O)COC(=O)c1ccc([N+](=O)[O-])o1,9,/,82*,-18,-5
Cc1ccc(S(=O)(=O)N2C(c3ccc(Cl)cc3)CC=C(C(=O)O)C2c2ccc(F)cc2)cc1 (stereo not given),19,/,/,/,93*
Cc1c(Cl)cnn1CC(=O)NC1C(=O)N2C(C(=O)O)=C(CSc3nnnn3C)CSC12 (stereo not given),100*,3,-1,-8,100*
CC(C)(C)OC(=O)N1CCCC1C(=O)N1CCC(C(=O)O)CC1 (stereo not given),4,/,/,/,-6
COc1ccc(C(=O)CC(=O)C(=O)Nc2ccc(C)c(Cl)c2)cc1,78,22,-1,0,97*
Cc1ccccc1C(=O)/C(C#N)=N/Nc1c(C)n(C)n(-c2ccccc2)c1=O,30,51*,?,23,2
Cc1ccc([C@H]2C(C(=O)O)=CC[C@@H](c3cccc(Cl)c3)N2S(=O)(=O)c2ccc(C)cc2)cc1,18,/,213*,-6,13
CC1CCCCN1C(=O)c1cccc(NC2=C(Cl)C(=O)N(Cc3ccccc3)C2=O)c1 (stereo not given),4,/,31*,/,1
SMILES,Sa RN4220 lethal,VHR inh abs,PfHsp40 rescue,PrPC TRFRET,Sa ugtP lethal
Cc1ccc(S(=O)(=O)N(C)c2c(C)ccc(S(=O)(=O)N3CCN(C)CC3)c2C)cc1,7,1,49*,-12,5
COc1cccc(CNC(=O)C2CCCN(S(=O)(=O)c3cccc4nonc34)C2)c1 (stereo not given),2,-8,38*,-17,-2
COc1cccc(-c2coc3cc4oc(=O)c(CCC(=O)O)c(C)c4cc23)c1,2,89,1,-5,-18
COc1cccc(C(=O)NCC(=O)NN=C(C)C=Cc2ccccc2)c1,-1,/,/,/,-3
CCCCOc1ccc(C(=O)NN=Cc2ccc(OCCN3CCCCC3)c(OC)c2)cc1,0,/,/,/,4
CS(=O)(=O)N1c2cccc3cccc(c23)S1(=O)=O,4,15,48*,-3,7
C=CCc1cccc(/C=N/NC(=O)CCCNc2ccc(C)cc2)c1O,/,19,93*,0,/
O=C(O)C1=CC(C2CC2)CC(OCCCCO)O1 (stereo not given),7,/,/,/,3
COc1ccc(-c2c(C)n([O-])c3c([n+]2=O)CCCC3)cc1,0,52*,0,-16,4
C=C1C(=O)C23CCC4C(C)(C(=O)OC)CCCC4(C)C2CCC1(O)C3 (stereo not given),/,/,242*,86*,/
O=C1CC(c2cccnc2)=NN1c1ccccc1,0,27,91*,-1,2
CCOC(=O)c1cc2c(=Cc3ccc(N(C)C)cc3)c3ccccc3n2[n+]1C,/,/,284*,-25,/
COc1ccccc1-[n+]1c(C)cc(/C=C2\Sc3ccccc3N2C)cc1C,100*,11,-1,17,100*
CCCCC(c1nnnn1Cc1ccco1)N1CCN(c2nc3ccccc3s2)CC1 (stereo not given),5,33,27*,10,0
O=C(Cc1ccc(Cl)cc1)NCCCn1ccnc1,3,-2,-1,-4,-7
Cc1cccc(Nc2nc(N)c([N+](=O)[O-])c(N3CCCC(C)C3)n2)c1 (stereo not given),8,13,166*,2,17
Cc1ccc(S(=O)(=O)N(Cc2cccc(C(F)(F)F)c2)C(=O)N2CCN(C)CC2)cc1,1,/,52*,-4,8
COc1cccc2c1C(=O)c1c(O)c3c(c(O)c1C2=O)C[C@@](O)(C(C)=O)C[C@@H]3O[C@H]1C[C@H](N)[C@H](O)[C@H](C)O1,/,1,51*,-17,/
CCOc1cc(C=NNC(=O)c2cccc(S(=O)(=O)N3CCCC3)c2)ccc1OCC(=O)N(C)C,5,/,/,/,14
CCn1c(SCC(=O)NN=C(C)c2ccncc2)nnc1-c1ccccc1,1,/,/,/,5
CCOc1ccc(S(=O)(=O)Nc2ccc(C(=O)NN=C(C)c3ccc(-n4ccnc4)cc3)cc2)cc1,1,/,/,/,-2
COc1ccc2c(=O)c3c(=O)n(Cc4ccco4)c(-c4ccco4)nc3oc2c1,10,15,14,-6,-18
O=C(CCl)N1c2ccccc2OCC1c1ccccc1 (stereo not given),40,23,1,9,95*
CN(Cc1c(C(=O)NN=Cc2c(F)cccc2Cl)nnn1-c1nonc1N)c1ccccc1,8,/,/,/,-10
O=C1C=CC2=C3c4cc(O)c(O)cc4CC3(O)COC2=C1O (stereo not given),/,/,3,25*,/
SMILES,Sa RN4220 lethal,VHR inh abs,PfHsp40 rescue,PrPC TRFRET,Sa ugtP lethal
Cc1ccc(S(=O)(=O)NC(=O)NCc2ccc3c(c2)OCO3)cc1,6,-2,55*,-1,5
O=[N+]([O-])c1ccc(-c2cnc(SCc3ccccc3Cl)[nH]2)cc1,6,10,149*,-4,-10
COC(=O)[C@@]1(Cc2ccc(F)cc2)C2c3cc(C(=O)N4CCCC4)n(CCO)c3CC2CN1C(=O)c1ccccc1 (stereo not given in full),4,/,/,/,0
CCOC(=O)c1cnc(-n2nc(C)cc2C)nc1Nc1ccc(OC)cc1,3,-14,3,2,-8
COc1ccccc1NS(=O)(=O)c1ccc2c(c1)OCCO2,2,58*,-1,7,-6
O=C(Cn1nc(CNc2ccc(Cl)cc2)[n+]2c1CCCCC2)c1ccc(Br)cc1,89*,8,0,3,98*

# Screens (PubChem)
